The record followed here is PubChem BioAssay AID651947 (Broad Institute, 2012).

The experiment can be described thus: cytotoxicity in HepG2 cells, dose response, cytotoxicity control, cell-based, plate reader, dry powder (AID 651947). Conditions: HepG2 viability, ATP luminescence (CellTiter-Glo), 48 h, stronger effect = lower value. In general terms: Cellular ATP, detected with luciferase, serves as a proxy for viable cell number.

SMILES strings stand for the structures. Results with a measured potency or affinity are listed apart. Records with an inconclusive call do not appear. Unmarked numbers belong to inactive results.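 How the source made its calls: active means luminescence drop in HepG2 cells whose fitted half-effect dose is at most twice the top valid dose; inconclusive means flat curve with 30 to 70% signal loss, or unreliable fit; inactive means the rest.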

As to `Fc1ccc(CSc2nnc(-c3ccccc3)o2)cc1`, the max activity is, setting by setting: (at 0.38 µM) 22%; (at 12 µM) -25.4%.
